PI5P4Ka inh: inhibitors of human PI5P4K alpha; max response, %; hit rate 1.2% among 330,000; AID 652105; P48426; PI5P4Kalpha enzyme, ADP-Glo luminescence, 60 min; stronger effect = lower value; active = max response of -50% or lower; inconclusive = between -30% and -50%; inactive = -30% or higher; also: value at the top dose of about 77 µM
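Quantitative HTS of the MLSMR library against PI5P4Kalpha with substrate. ATP added last at 5 microM final; room temperature, 60 minutes. Remaining ATP depleted, ADP converted and read as luminescence.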
WRN inhibitor: blocks human WRN helicase | Q14191 | WRN helicase unwinding, fluorescent forked duplex, kinetic | Potency, µM (series often up to 114 µM), actives largely listed as inhibitors | hit rate 0.46% among 360,000 | AID 651768; also: nearly all actives have a fitted effect of over 55% in size
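Kinetic fluorescence helicase assay: unwinding of a quenched forked DNA duplex (100 nM final) with 2 mM ATP final raises red fluorescence (525/598 nm). Compounds sat 15 min at room temperature with 20 nM WRN beforehand.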
Pol kappa inh: inhibitors of human DNA polymerase kappa. Q9UBT6. purified Pol kappa, fluorescent DNA synthesis assay, 10 min. Potency, µM (top dose mostly 107 µM), hits mostly inhibitors. hit rate 0.53% among 400,000
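50 nM final substrate added after 15 min RT preincubation of 10 nM Pol kappa with compound; fluorescence read at 0 and 10 min.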
POLI inh: inhibitors of human DNA polymerase iota | AID 588590 | Potency, µM (titrated, usually from 115 µM), usual class: inhibitors | Pol iota fluorescent replication assay, 10 min | hit rate 1% among 390,000
Target sequence (Q9UNA4 whole entry, looked up): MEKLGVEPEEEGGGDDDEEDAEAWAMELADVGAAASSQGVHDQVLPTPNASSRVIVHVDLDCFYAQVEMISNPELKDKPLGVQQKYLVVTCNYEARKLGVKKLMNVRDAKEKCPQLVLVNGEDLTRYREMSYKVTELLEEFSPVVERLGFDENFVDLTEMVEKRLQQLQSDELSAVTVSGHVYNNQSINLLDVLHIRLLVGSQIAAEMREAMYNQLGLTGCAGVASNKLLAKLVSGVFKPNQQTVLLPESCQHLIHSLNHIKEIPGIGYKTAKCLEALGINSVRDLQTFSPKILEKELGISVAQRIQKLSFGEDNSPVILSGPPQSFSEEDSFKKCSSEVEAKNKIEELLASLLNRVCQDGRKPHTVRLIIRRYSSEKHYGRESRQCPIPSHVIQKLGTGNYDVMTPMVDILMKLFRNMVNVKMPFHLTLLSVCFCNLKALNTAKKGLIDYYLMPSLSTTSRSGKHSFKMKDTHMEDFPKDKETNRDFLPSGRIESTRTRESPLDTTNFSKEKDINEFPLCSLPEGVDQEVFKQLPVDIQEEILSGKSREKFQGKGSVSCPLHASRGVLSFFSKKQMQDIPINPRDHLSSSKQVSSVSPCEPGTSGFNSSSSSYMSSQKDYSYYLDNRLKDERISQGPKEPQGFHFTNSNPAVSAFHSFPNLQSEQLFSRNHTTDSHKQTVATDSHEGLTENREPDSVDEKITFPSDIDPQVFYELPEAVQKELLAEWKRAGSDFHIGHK
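Pol iota at 10 nM preincubated 15 min with compounds at room temperature; reaction started with fluorescent substrate, 50 nM final. Fluorescence read kinetically at 0 and 10 min; buffer-only wells as negative control.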
Pol eta inh: inhibitors of human DNA polymerase eta. hit rate 1.2% among 390,000. Potency, µM (doses to about 114 µM), actives largely listed as inhibitors. recombinant Pol eta, fluorescent DNA replication assay. AID 588591
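Fluorescent replication assay: 50 nM final substrate added after a 15 min room-temperature compound preincubation with 10 nM enzyme. Signal taken at 0 min and again at 10 min.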
POLB inh: blocks human DNA polymerase beta activity; Pol beta primer extension/strand displacement, fluorescence kinetic; P06746; hit rate 1.3% among 340,000; Potency, µM (highest dose often 114 µM), actives largely listed as inhibitors; AID 485314
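Human Pol beta at 10 nM; strand-displacement substrate 50 nM final. Compound exposure 15 min at room temperature before start, reaction 10 min at room temperature.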
Of the large screens only hits and unclear results are named; the others gave an inactive call. Shown are actives, neighbours in structure and some others; about 2.8% of the full set was active somewhere. Unless noted, calls follow the shape of the dose curve; as a rule, active = well fitted curve in the direction sought with a large enough effect; inconclusive = small, poorly fitted or top-dose-only effect, or another doubt; inactive = no such curve, though single readings can be large; an effect the other way counts as inactive or inconclusive.

Cc1ccc(Cn2c(C(C)Nc3nc(-c4ccc(F)cc4)cs3)nc3cc(C(=O)NCCCO)ccc32)cc1 (centres undefined)	POLI inh inconclusive (no result: POLB inh)
CN(C)c1cccc(-c2nnc(SCC(=O)NCc3ccco3)n2C)c1	none (no result: PI5P4Ka inh, WRN inhibitor, Pol eta inh, POLB inh)
CC1CCCC(C)N1C(=O)COC(=O)c1ccc([N+](=O)[O-])o1 (centres undefined)	POLI inh 50.1µM, Pol eta inh 50.1µM (no result: POLB inh)
C=CCSc1ncccc1C(=O)O	POLI inh 100µM (no result: PI5P4Ka inh)
Cc1ccc(Cl)cc1NC(=O)Cn1nc2c(cc1=O)CC(C)CC2 (centres undefined)	none (no result: PI5P4Ka inh, WRN inhibitor)
COc1ccc(/C=C2/C(=O)N(c3nc4ccccc4s3)N=C2CSc2ccc(Cl)cc2)cc1	PI5P4Ka inh -71.7, Pol eta inh inconclusive, POLB inh inconclusive
COc1cc(NC(=O)c2ccccc2)c(OC)cc1NC(=O)CSc1[nH]c(=O)cc(C)c1C#N	POLB inh inconclusive
CCc1ccc(C2CC(=O)Oc3c2c(=O)n(C)c2ccccc32)cc1 (centres undefined)	none (no result: PI5P4Ka inh, WRN inhibitor)
Cc1cc(=O)oc2cc(NC(=S)NNC(=O)c3c(Cl)cnn3C)ccc12	PI5P4Ka inh -52.5, WRN inhibitor inconclusive
COC(=O)c1ccc(NC(=O)CCc2nnc3ccc(NCc4ccco4)nn23)cc1	PI5P4Ka inh inconclusive, Pol kappa inh inconclusive, POLI inh 35µM, Pol eta inh inconclusive, POLB inh inconclusive
CC(=O)N1CCc2cc(CNS(=O)(=O)c3ccc(Cl)s3)ccc21	none (no result: PI5P4Ka inh, WRN inhibitor)
CCCn1c(S(=O)(=O)O)nc2ccccc21	POLI inh inconclusive, Pol eta inh 28µM
N#CC(C#N)=C1C=CC=CN1/C(=C\c1ccco1)C(=O)c1ccc(Br)cc1	WRN inhibitor 56.2µM
Oc1ccc(N=Cc2ccc(-c3cccs3)s2)cc1	WRN inhibitor 50µM, POLI inh inconclusive, Pol eta inh 32µM, POLB inh inconclusive (no result: PI5P4Ka inh)
CC(C)=CCC12Oc3cc(O)ccc3C1(O)Oc1cc(O)c([C@H]3C=C(C)CC(c4ccc(O)cc4O)[C@H]3C(=O)c3ccc(O)cc3O)c(O)c1C2=O (some centres undefined)	PI5P4Ka inh -92, Pol kappa inh inconclusive, POLI inh inconclusive, Pol eta inh inconclusive (no result: POLB inh)
CCOc1ccc(NC(=O)c2cccc(N3CCCS3(=O)=O)c2)cc1	none (no result: PI5P4Ka inh, WRN inhibitor)
Cc1nn(-c2ccccc2Cl)c(Cl)c1/C=N/Nc1cccc(C(=O)O)c1	none
CN1c2ccccc2C(C)(C)C12C=Cc1cc(O)ccc1O2 (centres undefined)	none (no result: PI5P4Ka inh)
Cc1nn(CC(=O)NCCc2ccco2)c(=O)c2nn(-c3ccccc3)c(C)c12	POLI inh 22µM, Pol eta inh 32µM, POLB inh 89µM
COc1ccc(S(=O)(=O)c2nnn(-c3cc(Cl)c(OC)cc3OC)c2C)cc1	POLI inh inconclusive, Pol eta inh 89µM (no result: PI5P4Ka inh, WRN inhibitor)
COc1ccccc1CCNC(=O)C(=O)NCC(c1cccnc1)N1CCN(c2ccccc2)CC1 (centres undefined)	none (no result: PI5P4Ka inh, WRN inhibitor)
C#CCOCCOCCOCCNc1nc(N2CCN(C(=O)CCCCCCCCCCNC(=O)[C@H](CCCCN)n3cc(CCO)nn3)CC2)nc(N2CCN(C(=O)CCCCCCCCCCNC(=O)[C@H](CCCN=C(N)N)n3cc(C[C@@H](C)CC)nn3)CC2)n1	PI5P4Ka inh -66, WRN inhibitor 35µM, Pol kappa inh inconclusive, POLI inh inconclusive, Pol eta inh 79µM (no result: POLB inh)
COc1ccc(OC)c(N/C(C)=C/C(=O)c2ccccc2)c1	none
N=C(N)c1ccc(/C=C/c2ccc(C(=N)N)cc2O)cc1	Pol kappa inh inconclusive, POLI inh 35.5µM, POLB inh 8.91µM (no result: WRN inhibitor)
COc1cccc(N2C(=O)CSC23C(=O)N(Cc2ccccc2)c2ccccc23)c1 (centres undefined)	Pol eta inh inconclusive (no result: PI5P4Ka inh, WRN inhibitor)
COc1ccc2ccccc2c1C1CC(=O)N2CN(Cc3ccco3)CSC2=C1C#N (centres undefined)	PI5P4Ka inh inconclusive, POLI inh inconclusive, Pol eta inh 89µM, POLB inh 50µM
Cc1ccc2nc(NC(=O)CSc3nccn3Cc3ccc(Cl)cc3)sc2c1	none (no result: PI5P4Ka inh, WRN inhibitor)
CN(C)c1ccc(C=O)cc1[N+](=O)[O-]	none (no result: PI5P4Ka inh, WRN inhibitor, Pol eta inh, POLB inh)
O=C1NN(c2cccc(Br)c2)C(=O)/C1=C\c1ccc(O)cc1	PI5P4Ka inh -51, WRN inhibitor inconclusive, POLI inh inconclusive, Pol eta inh inconclusive, POLB inh inconclusive
O=C(Nc1cc(-c2ccccc2)sc1C(=O)O)c1cccc(F)c1	POLI inh inconclusive, Pol eta inh inconclusive, POLB inh 70.8µM
COc1ccc2c(c1)oc(=O)c1c3ccccc3[nH]c21	POLB inh 22.4µM
CC1CCN(C(=O)c2ccc([N+](=O)[O-])o2)CC1	none
O=C(CCn1nnc2ccccc21)Nc1nnc(COc2ccccc2F)s1	none
CC(C)c1ccc(C(=O)C[N+]2(C)CCOCC2)cc1	none (no result: PI5P4Ka inh, WRN inhibitor, Pol eta inh, POLB inh)
C#CCOCCOCCOCCNc1nc(N2CCN(C(=O)CCCCCCCCCCNC(=O)[C@H](CCCCN)n3cc(CCCC(=O)O)nn3)CC2)nc(N2CCN(C(=O)CCCCCCCCCCNC(=O)[C@H](CCCCN)n3cc(CCCC(=O)O)nn3)CC2)n1	PI5P4Ka inh -56, POLI inh inconclusive (no result: POLB inh)
CCOC(=O)N1CCC(NC(=O)c2cn(-c3ccc(OC)cc3)c(=O)c3ccccc23)CC1	none
COc1cc(N)c2ncccc2c1Br	POLI inh 31.6µM (no result: POLB inh)
CCOc1ccc(NC(=O)CCc2nc3cccnc3n2-c2ccccc2)cc1	none (no result: PI5P4Ka inh, WRN inhibitor)
CC(=O)c1ccc(Sc2nnnn2-c2ccccc2)c([N+](=O)[O-])c1	Pol eta inh inconclusive
COc1ccc(S(=O)(=O)c2cn(C)c3cc(N4CCOCC4)c(F)cc3c2=O)cc1	none (no result: PI5P4Ka inh, WRN inhibitor)
CN(/N=C/c1ccc(-c2ccc([N+](=O)[O-])cc2)o1)c1ccccc1	none
CN1CCN(c2ncc3nc(-c4cccs4)c(=O)n(CCC#N)c3n2)CC1	none (no result: PI5P4Ka inh, WRN inhibitor, POLI inh, Pol eta inh, POLB inh)
